Sampled rows, rich in hits. Any-hit rate of the full collection: about 4.1%.
TROY signal inh = inhibitors of TROY-driven NF-kB signaling, primary screen, Q293 LMP1-TROYcd cells, NF-kB luciferase, uHTS; 0.98% of 360,000 active; inhibition, % at 10 µM; Q293 LMP1-TROYcd NF-kB luciferase reporter, 4 h;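 active = compounds whose plate-normalised and pattern-corrected inhibition of the luciferase reporter signal at the single screening dose is 50% or more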
Peg3 prom inh = Peg3 promoter-driven luciferase inhibitors, primary screen, cell-based, HeLa, luciferase luminescence | AID 588405, 2011 | inhibition, % at 20 µM | 1.7% of 360,000 active | HeLa PEG-Prom luciferase reporter, overnight;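 active = inhibition of at least 50% at 20 µM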
TWEAK Fn14 block = inhibitors of TWEAK-Fn14 signaling, primary screen, luciferase reporter cells, uHTS; TWEAK-stimulated Fn14 reporter cells, luciferase luminescence, 8 h; inhibition, % at 10 µM; 2% of 360,000 active; AID 1159606, 2016; in the data active = inhibition above about 50%
EBV LMP1 NFkB = EBV LMP1-driven NF-kappaB luciferase reporter inhibitors, primary screen, cell-based, luminescence, single point; LMP1-induced NF-kappaB luciferase reporter cells; inhibition, % at 12.5 µM; 0.69% of 350,000 active; in the data active = inhibition above about 41%;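 note: 0% = neutral control wells and 100% = reference inhibitor control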
MITF TRPM1 inh = inhibitors of MITF-dependent TRPM1 promoter reporter, primary screen, cell-based, SK-MEL-5, single point, luciferase. SK-MEL-5 TRPM1 promoter luciferase, 24 h. inhibition, % at 12.5 µM. 0.83% of 330,000 active. AID 488899, 2010;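 active = mean inhibition across replicates of 60% or more, whatever share of single replicates reaches that level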
Shn3 3UTR inh = reduction of Shn3 3'UTR firefly luciferase signal, primary screen, Schnurri-3 inhibitor project, cell-based, Clone20 osteoblasts, set 2. inhibition, % at 12.5 µM. 0.52% of 360,000 active. Clone20 osteoblast Shn3 3'UTR firefly luciferase, 24 h. AID 588674, 2011;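 active = mean inhibition of at least 75% with every replicate also reaching 75%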;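 note: 0% = median of neutral control wells and 100% = pilot-screen positive control compound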
* = called active by the depositor; nt = no result shown.

SMILES	TROY signal inh	Peg3 prom inh	TWEAK Fn14 block	EBV LMP1 NFkB	MITF TRPM1 inh	Shn3 3UTR inh
CCSCc1nnc(SCC(=O)c2ccc(OC)cc2)n1C	nt	-8	84*	-4	13	2
Oc1c(CN2CCN(c3ccccc3)CC2)cc(Br)c2cccnc12	-28	38	-48	59*	87*	92*
Cc1ccccc1N=CC1=C(O)c2ccccc2C1=O	78*	19	106*	38	46	24
O=C(CN1CCCC1)Nc1cccc(Cl)c1Cl	-6	0	10	-3	-6	-13
CCN(CC)CCCNc1nc2ccccc2c2[nH]c3ccc(OC)cc3c12	69*	99*	5	-32	102*	92*
CC[C@@H](NS(=O)(=O)c1ccc(C)cc1)C(=O)Oc1ccc2c3c(c(=O)oc2c1)CCC3	34	0	-12	-1	0	11
COc1ccc(C(=O)NCCn2cc(SCC(=O)NCc3ccco3)c3ccccc32)cc1	64*	-93	45	-4	-3	-4
COc1cccc(CC(NC(C)=O)C(=O)NC2CCN(C(=O)c3ccncc3)CC2)c1OC (stereo not drawn)	6	16	-7	-12	-13	-14
Cc1ccc(S(=O)(=O)/N=C2\C=C(Nc3cccc(C(=O)O)c3)C(=O)c3ccccc32)cc1	-6	-221	94*	-12	3	-27
COC1=C(OC)C(=O)C(CCCCCCCCCCO)=C(C)C1=O	50*	-22	77*	nt	nt	15
CCCCNC(=O)COC(=O)c1c2c(nc3ccccc13)CCC2	10	10	24	-4	-4	30
COc1ccc(OCCC(=O)OCC(=O)Nc2cccc(Br)c2)cc1	50	-6	101*	3	-4	8
COc1ccc(/C=C/C(=O)Nc2ccccc2C(=O)N2CCCC2)cc1	48	-72	47	-12	-15	-25
CN(C)CCCNC(=O)C[C@H]1C[C@H](C(=O)N2CCCCC2)[C@@]2(CCc3ccccc3)c3[nH]c4cc(-c5ccco5)ccc4c3CCN2C1=O	9	95*	-21	-13	92*	16
O=C(/C=C/c1ccc([N+](=O)[O-])cc1)OCC(=O)N1CCCC1	2	-38	3	-9	11	-19
S=c1[nH]nc(-c2ccncc2)n1/N=C/C(Cl)=C\c1ccccc1	22	-83	81*	-17	-69	-31
O=C(COC(=O)c1cccs1)c1ccc2c(c1)OCCO2	75*	-102	61*	-16	-46	-21
O=C(NC12CC3CC(CC(C3)C1)C2)c1ccc([N+](=O)[O-])o1	-5	84*	21	-2	63*	-2
C=CCOc1c(CNc2cccc(C(=O)O)c2)cccc1OC	9	-188	54*	-31	-50	-76
Cc1csc(NC(=O)C2CCCC2)n1	nt	-100	62*	-13	-22	-33
NC(=O)CSc1nc2ccccc2c(=O)n1Cc1ccco1	3	9	3	-19	12	-6
Cc1c(NC(=O)/C(=C/c2cccs2)NC(=O)c2ccccc2)c(=O)n(-c2ccccc2)n1C	2	7	13	-4	-10	-20
O=c1c(Cl)c(Cl)cnn1-c1ccccc1	-1	115*	91*	0	88*	2
CC(=O)c1c(C)nn(-c2ccccc2)c1C	-4	3	3	36	-4	-12
Cc1ccnc2ccc(SC(F)(F)F)cc12	5	4	15	1	-3	5
COc1ccc2[nH]c(-c3ccc(C)cc3)cc(=O)c2c1	42	31	75*	43*	51	33
O=C(Nc1ccccc1O)c1nc(Cl)ccc1Cl	0	4	-11	1	14	8
COc1ccc(C2CCc3cc4c(cc3C2=NO)OCO4)cc1OC (stereo not drawn)	21	13	21	1	nt	15

Screening results as filed in PubChem.
